The record followed here is the supplement of paper PMC10981050.

The term cell viability denotes a read-out of living cells in per cent, often relative to untreated cells.

Holding throughout (experiment): cell viability relative to vehicle control; higher = less cytotoxic
Conditions in all cases: 10 µM

For experiment [1], the system named is K562. The method, boiled down: (§1)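 Four leukaemia lines, as CRISPR-edited mutant clones and isogenic wild-type clones, were tested against Selleck bioactive, kinase and epigenetic probe libraries after removal of identity-inconsistent compounds. Cells were exposed to a single 10 µM dose for 48 h, and CellTiter-Glo luminescence was then read. Viability was calculated relative to the on-plate vehicle control.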

The subject of experiment [2] is MARIMO. The essentials:
as §1

Experiment [3] relates to MOLM14. The essentials: as §1
Experiment [4] concerns OCI-AML2. The essentials: as §1

“And” between values parts separate entries of the source, which are not always exact repeats. Equal entries are not always repeated.

Regarding `CN(CC(=O)N(Cc1ccc(C2CCCCC2)cc1)c1ccc(C(=O)O)cc1)S(=O)(=O)c1c(F)c(F)c(F)c(F)c1F`, the cell viability in experiment [1] (SRSF2 genotype: SRSF2 P95H/wt) is 10.6% and 6.35%; in experiment [1] (SRSF2 genotype: SRSF2 wt/wt), 7.31%; in experiment [2] (SRSF2 genotype: SRSF2 P95H/wt) it was 10.3%; in experiment [2] (SRSF2 genotype: SRSF2 wt/wt), 2.43%; in experiment [3] (SRSF2 genotype: SRSF2 P95H/wt), 0.37%; in experiment [3] (SRSF2 genotype: SRSF2 wt/wt), 0.15%. Further, the results for the cell viability in experiment [4] (SRSF2 genotype: P95H/wt) and in experiment [4] (SRSF2 genotype: wt/wt) were 0.12% and 0.08%, respectively.
With `N#CC(=Cc1ccc(-c2cc(Cl)ccc2Cl)o1)C(=O)Nc1cccc2ncccc12`, the cell viability in experiment [1] (SRSF2 genotype: SRSF2 P95H/wt) was 101% and 104%; in experiment [1] (SRSF2 genotype: SRSF2 wt/wt), 91.8%; in experiment [2] (SRSF2 genotype: SRSF2 P95H/wt), 99.1%; in experiment [2] (SRSF2 genotype: SRSF2 wt/wt) it was 99.8%; in experiment [3] (SRSF2 genotype: SRSF2 P95H/wt) it was 116%; in experiment [3] (SRSF2 genotype: SRSF2 wt/wt), 112%. Also, the cell viability in experiment [4] (SRSF2 genotype: P95H/wt) is 88.3%; in experiment [4] (SRSF2 genotype: wt/wt), 92%.
`Cc1ncc(CO)c(CO)c1O` [Pyridoxine]: the cell viability in experiment [1] (SRSF2 genotype: SRSF2 P95H/wt) is 98.2% and 103%; in experiment [1] (SRSF2 genotype: SRSF2 wt/wt), 97.3%; in experiment [2] (SRSF2 genotype: SRSF2 P95H/wt) it was 107%; in experiment [2] (SRSF2 genotype: SRSF2 wt/wt), 96.3%; in experiment [3] (SRSF2 genotype: SRSF2 P95H/wt), 101%; in experiment [3] (SRSF2 genotype: SRSF2 wt/wt) it was 102%. The cell viability was 106% in experiment [4] (SRSF2 genotype: P95H/wt) and 99.6% in experiment [4] (SRSF2 genotype: wt/wt).
Take `Nc1ccc(/C=C/C(=O)NCc2cc3cc(-c4ccc(C(=O)N5CCC(F)(F)CC5)cc4)cc(-c4ccc(F)cc4)c3o2)cn1`: the cell viability in experiment [1] (SRSF2 genotype: SRSF2 P95H/wt) is 19.8% and 14.3%; in experiment [1] (SRSF2 genotype: SRSF2 wt/wt) it was 19.1%; in experiment [2] (SRSF2 genotype: SRSF2 P95H/wt), 10%; in experiment [2] (SRSF2 genotype: SRSF2 wt/wt) it was 13.1%; in experiment [3] (SRSF2 genotype: SRSF2 P95H/wt), 4.36%; in experiment [3] (SRSF2 genotype: SRSF2 wt/wt) it was 1.09%. For the same compound, the cell viability in experiment [4] (SRSF2 genotype: P95H/wt) is 4.54%; in experiment [4] (SRSF2 genotype: wt/wt), 4.59%.
Regarding `C=CC(=O)Nc1cccc(Nc2nc(Nc3ccc(OCCOC)cc3)ncc2F)c1`, the cell viability is 66.8% and 79.5% in experiment [1] (SRSF2 genotype: SRSF2 P95H/wt); 73.4% in experiment [1] (SRSF2 genotype: SRSF2 wt/wt); 62.1% in experiment [2] (SRSF2 genotype: SRSF2 P95H/wt); 60.4% in experiment [2] (SRSF2 genotype: SRSF2 wt/wt); 9.43% in experiment [3] (SRSF2 genotype: SRSF2 P95H/wt); 6.93% in experiment [3] (SRSF2 genotype: SRSF2 wt/wt). In addition, the cell viability worked out at 28.2% in experiment [4] (SRSF2 genotype: P95H/wt) and 31.8% in experiment [4] (SRSF2 genotype: wt/wt).
Turning to `CC(=O)OCC(=O)[C@H]1CC[C@H]2[C@@H]3CCC4=CC(=O)CC[C@]4(C)[C@H]3CC[C@]12C` [Deoxycorticosterone acetate], the cell viability in experiment [1] (SRSF2 genotype: SRSF2 P95H/wt) was 91.4% and 91.9%; in experiment [1] (SRSF2 genotype: SRSF2 wt/wt), 98.4%; in experiment [2] (SRSF2 genotype: SRSF2 P95H/wt) it was 89.8%; in experiment [2] (SRSF2 genotype: SRSF2 wt/wt), 99%; in experiment [3] (SRSF2 genotype: SRSF2 P95H/wt) it was 89%; in experiment [3] (SRSF2 genotype: SRSF2 wt/wt), 96.2%. For the same compound, the cell viability in experiment [4] (SRSF2 genotype: P95H/wt) came out at 86.1%; in experiment [4] (SRSF2 genotype: wt/wt), 76.2%.
`CCC(C(=O)O)c1ccc(N2Cc3ccccc3C2=O)cc1` (configuration not stated) [Indobufen]: the cell viability is 92.1% and 90.3% in experiment [1] (SRSF2 genotype: SRSF2 P95H/wt); 102% in experiment [1] (SRSF2 genotype: SRSF2 wt/wt); 91.3% in experiment [2] (SRSF2 genotype: SRSF2 P95H/wt); 100% in experiment [2] (SRSF2 genotype: SRSF2 wt/wt); 96.6% in experiment [3] (SRSF2 genotype: SRSF2 P95H/wt); 101% in experiment [3] (SRSF2 genotype: SRSF2 wt/wt). The cell viability in experiment [4] (SRSF2 genotype: P95H/wt) was 92.2%; in experiment [4] (SRSF2 genotype: wt/wt), 98.3%.
On to `CCOc1nc2cccc(C(=O)OCc3oc(=O)oc3C)c2n1Cc1ccc(-c2ccccc2-c2noc(=O)[nH]2)cc1` [Azilsartan Medoxomil (TAK-491)], for which the cell viability in experiment [1] (SRSF2 genotype: SRSF2 P95H/wt) was determined as 97.7%; in experiment [1] (SRSF2 genotype: SRSF2 wt/wt), 95.6%; in experiment [2] (SRSF2 genotype: SRSF2 P95H/wt) it was 101%; in experiment [2] (SRSF2 genotype: SRSF2 wt/wt) it was 108%; in experiment [3] (SRSF2 genotype: SRSF2 P95H/wt), 105%; in experiment [3] (SRSF2 genotype: SRSF2 wt/wt) it was 102%. For the same compound, the cell viability in experiment [4] (SRSF2 genotype: P95H/wt) is 102%; in experiment [4] (SRSF2 genotype: wt/wt) it was 103%.
Regarding `Cc1ccc(OCC(O)C(C)NC(C)C)c2c1CCC2` (configuration not stated), the cell viability in experiment [1] (SRSF2 genotype: SRSF2 P95H/wt) is 93.5% and 95.7%; in experiment [1] (SRSF2 genotype: SRSF2 wt/wt), 92.1%; in experiment [2] (SRSF2 genotype: SRSF2 P95H/wt), 104%; in experiment [2] (SRSF2 genotype: SRSF2 wt/wt), 100%; in experiment [3] (SRSF2 genotype: SRSF2 P95H/wt), 93.1%; in experiment [3] (SRSF2 genotype: SRSF2 wt/wt) it was 100%. For the same compound, the cell viability in experiment [4] (SRSF2 genotype: P95H/wt) is 92.2%; in experiment [4] (SRSF2 genotype: wt/wt), 99%.
